Holding throughout (assay): DAPPL (digital affinity profiling via proximity ligation, sequencing); 10 mM Tris-HCl pH 7.5, 50 mM NaCl, 1 mM DTT, 4% glycerol, room temperature, 30 min; GST-TFs on glutathione beads, 16-mer random dsDNA library, 0.1% formaldehyde crosslink after washing; high values mean tight binding
Assay [1] addresses T1, FEV (Homo sapiens, UniProt Q99581 1-238).
T1 sequence: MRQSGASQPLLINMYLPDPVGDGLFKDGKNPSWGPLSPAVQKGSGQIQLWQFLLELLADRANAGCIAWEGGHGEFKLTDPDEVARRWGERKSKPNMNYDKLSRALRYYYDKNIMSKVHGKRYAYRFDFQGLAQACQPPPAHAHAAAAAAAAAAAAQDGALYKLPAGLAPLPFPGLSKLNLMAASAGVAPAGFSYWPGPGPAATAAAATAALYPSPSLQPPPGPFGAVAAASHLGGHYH
The conditions noted are these: protein: recombinant; tags: N-terminal GST; dsDNA, one strand shown. An outline of the steps: (§1)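 Human transcription factors fused to GST were expressed in yeast, captured on glutathione beads, given DNA barcodes and pooled with a GST-only negative control. Pools were incubated with 200 nmole of a 16-mer random double-stranded DNA library in Tris/NaCl/DTT/glycerol buffer at room temperature for 30 min. They were then washed, crosslinked with 0.1% formaldehyde, proximity-ligated (BsaI/T4 ligase, 1 h, 37 °C), PCR-amplified and sequenced on an Illumina NextSeq500. Binding signal is each 6-mer's read frequency for a factor divided by its frequency for the GST control.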

Assay [2] concerns the target ETV5 (Homo sapiens, UniProt P41161 1-510). As to conditions: protein: recombinant; tags: N-terminal GST; dsDNA, one strand shown. An outline of the steps:
as §1

For assay [3], the target named is HSF1 (Homo sapiens, UniProt Q00613 1-529). As to conditions: protein: recombinant; tags: N-terminal GST; chain copies: 3; dsDNA, one strand shown. An outline of the steps:
as §1

Assay [4] has as its target T2, SPIC (Homo sapiens, UniProt Q8N5J4 1-248).
T2 sequence: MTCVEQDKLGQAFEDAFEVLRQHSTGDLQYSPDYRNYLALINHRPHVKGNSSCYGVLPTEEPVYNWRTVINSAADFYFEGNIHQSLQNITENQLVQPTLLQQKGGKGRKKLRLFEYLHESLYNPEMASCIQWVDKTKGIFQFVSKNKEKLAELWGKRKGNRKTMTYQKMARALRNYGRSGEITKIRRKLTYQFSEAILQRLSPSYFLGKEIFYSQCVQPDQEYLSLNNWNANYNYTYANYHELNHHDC
As to conditions: protein: recombinant; tags: N-terminal GST; dsDNA, one strand shown. An outline of the steps:
as §1

Assay [5] addresses ELF4 (Homo sapiens, UniProt Q99607 1-663). The conditions noted are these: protein: recombinant; tags: N-terminal GST; dsDNA, one strand shown. An outline of the steps:
as §1

Assay [6] addresses T3, ELK4 (Homo sapiens, UniProt P28324-2 1-405).
T3 sequence: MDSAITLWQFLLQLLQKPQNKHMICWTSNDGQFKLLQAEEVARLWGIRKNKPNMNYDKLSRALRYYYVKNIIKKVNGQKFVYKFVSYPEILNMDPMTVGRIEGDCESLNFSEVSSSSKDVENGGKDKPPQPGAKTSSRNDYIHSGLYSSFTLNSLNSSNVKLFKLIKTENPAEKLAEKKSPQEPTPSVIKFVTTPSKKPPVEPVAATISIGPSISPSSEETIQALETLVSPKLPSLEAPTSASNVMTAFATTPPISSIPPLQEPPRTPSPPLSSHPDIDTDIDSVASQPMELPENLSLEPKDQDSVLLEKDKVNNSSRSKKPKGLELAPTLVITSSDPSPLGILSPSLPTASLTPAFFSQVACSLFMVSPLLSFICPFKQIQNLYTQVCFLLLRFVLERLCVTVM
The conditions noted are these: protein: recombinant; tags: N-terminal GST; dsDNA, one strand shown. Summed up:
as §1

Assay [7] addresses T4, ETV2 (Homo sapiens, UniProt O00321 1-342).
T4 sequence: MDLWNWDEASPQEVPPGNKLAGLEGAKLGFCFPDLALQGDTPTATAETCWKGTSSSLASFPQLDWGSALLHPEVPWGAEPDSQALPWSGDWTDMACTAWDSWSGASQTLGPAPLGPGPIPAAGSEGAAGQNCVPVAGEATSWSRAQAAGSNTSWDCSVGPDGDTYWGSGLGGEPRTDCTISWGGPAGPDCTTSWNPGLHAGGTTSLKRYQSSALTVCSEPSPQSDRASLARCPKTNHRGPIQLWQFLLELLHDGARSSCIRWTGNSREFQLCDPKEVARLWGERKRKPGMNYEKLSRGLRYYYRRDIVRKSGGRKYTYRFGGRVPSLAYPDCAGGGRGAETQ
As to conditions: protein: recombinant; tags: N-terminal GST; dsDNA, one strand shown. An outline of the steps:
as §1

For assay [8], the target named is T5, ELF3 (Homo sapiens, UniProt P78545 1-371).
T5 sequence: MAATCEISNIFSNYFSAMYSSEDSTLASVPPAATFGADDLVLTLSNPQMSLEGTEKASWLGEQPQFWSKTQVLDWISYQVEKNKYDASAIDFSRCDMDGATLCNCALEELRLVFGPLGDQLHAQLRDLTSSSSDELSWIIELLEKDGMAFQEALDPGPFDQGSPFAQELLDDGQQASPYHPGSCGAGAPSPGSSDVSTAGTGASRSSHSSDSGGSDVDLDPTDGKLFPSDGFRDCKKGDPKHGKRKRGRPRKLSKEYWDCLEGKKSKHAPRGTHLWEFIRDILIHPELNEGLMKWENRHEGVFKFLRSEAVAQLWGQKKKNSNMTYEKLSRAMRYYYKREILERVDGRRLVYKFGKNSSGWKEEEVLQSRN
As to conditions: protein: recombinant; tags: N-terminal GST; dsDNA, one strand shown. Summed up:
as §1

For assay [9], the target named is CRX (Homo sapiens, UniProt O43186 1-299). As to conditions: protein: recombinant; tags: N-terminal GST; dsDNA, one strand shown. An outline of the steps: as §1
CRX, sequence (O43186 whole entry): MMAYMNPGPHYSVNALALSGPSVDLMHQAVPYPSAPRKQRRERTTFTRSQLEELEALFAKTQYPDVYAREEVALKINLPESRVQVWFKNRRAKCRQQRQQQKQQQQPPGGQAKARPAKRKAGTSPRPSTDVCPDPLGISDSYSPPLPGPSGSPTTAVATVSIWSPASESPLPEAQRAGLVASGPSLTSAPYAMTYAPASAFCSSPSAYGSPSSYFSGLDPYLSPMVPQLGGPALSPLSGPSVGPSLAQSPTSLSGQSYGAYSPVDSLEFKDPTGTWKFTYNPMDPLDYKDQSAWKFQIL
The target of assay [10] is ETV1 (Homo sapiens, UniProt P50549 1-477). The conditions noted are these: protein: recombinant; tags: N-terminal GST; dsDNA, one strand shown. An outline of the steps:
as §1

Assay [11] deals with T6, ERF (Homo sapiens, UniProt P50548 1-548).
T6 sequence: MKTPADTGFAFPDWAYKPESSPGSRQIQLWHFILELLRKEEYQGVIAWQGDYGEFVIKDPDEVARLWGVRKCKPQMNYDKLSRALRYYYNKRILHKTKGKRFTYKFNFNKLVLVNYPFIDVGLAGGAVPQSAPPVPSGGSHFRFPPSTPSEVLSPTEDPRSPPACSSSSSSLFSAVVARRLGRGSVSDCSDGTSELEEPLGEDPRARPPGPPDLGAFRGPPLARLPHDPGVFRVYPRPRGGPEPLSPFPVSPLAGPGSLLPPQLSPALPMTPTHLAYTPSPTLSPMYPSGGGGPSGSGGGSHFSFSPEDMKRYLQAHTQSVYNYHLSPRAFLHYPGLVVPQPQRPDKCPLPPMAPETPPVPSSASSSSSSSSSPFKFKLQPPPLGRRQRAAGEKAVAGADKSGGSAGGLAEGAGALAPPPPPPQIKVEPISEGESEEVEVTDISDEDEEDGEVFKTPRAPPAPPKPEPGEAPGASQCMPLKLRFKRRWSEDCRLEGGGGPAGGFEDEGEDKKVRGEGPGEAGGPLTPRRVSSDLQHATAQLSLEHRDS
The conditions noted are these: protein: recombinant; tags: N-terminal GST; dsDNA, one strand shown. Summed up:
as §1

Assay [12] concerns the target T7, ETV3L (Homo sapiens, UniProt Q6ZN32 1-361).
T7 sequence: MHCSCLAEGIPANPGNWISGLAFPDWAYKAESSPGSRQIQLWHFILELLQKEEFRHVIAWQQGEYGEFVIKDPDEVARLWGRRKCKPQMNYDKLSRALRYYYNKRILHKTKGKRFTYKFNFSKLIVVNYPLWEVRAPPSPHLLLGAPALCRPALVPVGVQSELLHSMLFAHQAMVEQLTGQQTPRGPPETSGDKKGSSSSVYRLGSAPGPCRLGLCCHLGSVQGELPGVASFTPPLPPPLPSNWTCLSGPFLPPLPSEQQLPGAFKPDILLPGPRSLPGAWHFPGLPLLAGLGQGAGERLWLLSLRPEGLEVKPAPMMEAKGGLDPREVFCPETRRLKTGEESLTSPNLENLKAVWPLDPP
As to conditions: protein: recombinant; tags: N-terminal GST; dsDNA, one strand shown. Summed up:
as §1

The target of assay [13] is T8, ETS2 (Homo sapiens, UniProt P15036 1-469).
T8 sequence: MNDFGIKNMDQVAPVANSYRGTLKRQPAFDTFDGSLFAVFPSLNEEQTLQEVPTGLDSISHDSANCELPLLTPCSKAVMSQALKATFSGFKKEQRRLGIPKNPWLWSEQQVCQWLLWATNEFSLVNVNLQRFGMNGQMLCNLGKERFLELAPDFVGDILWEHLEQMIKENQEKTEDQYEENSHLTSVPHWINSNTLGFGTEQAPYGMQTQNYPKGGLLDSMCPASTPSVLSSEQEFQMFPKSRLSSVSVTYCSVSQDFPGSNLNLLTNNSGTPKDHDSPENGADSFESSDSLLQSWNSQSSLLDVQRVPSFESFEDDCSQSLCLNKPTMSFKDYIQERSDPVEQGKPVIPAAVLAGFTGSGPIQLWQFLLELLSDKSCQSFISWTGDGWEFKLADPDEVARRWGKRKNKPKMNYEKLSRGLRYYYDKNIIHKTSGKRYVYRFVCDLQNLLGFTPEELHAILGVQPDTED
As to conditions: protein: recombinant; tags: N-terminal GST; dsDNA, one strand shown. An outline of the steps:
as §1

Assay [14] has as its target T9, SPDEF (Homo sapiens, UniProt O95238 1-335).
T9 sequence: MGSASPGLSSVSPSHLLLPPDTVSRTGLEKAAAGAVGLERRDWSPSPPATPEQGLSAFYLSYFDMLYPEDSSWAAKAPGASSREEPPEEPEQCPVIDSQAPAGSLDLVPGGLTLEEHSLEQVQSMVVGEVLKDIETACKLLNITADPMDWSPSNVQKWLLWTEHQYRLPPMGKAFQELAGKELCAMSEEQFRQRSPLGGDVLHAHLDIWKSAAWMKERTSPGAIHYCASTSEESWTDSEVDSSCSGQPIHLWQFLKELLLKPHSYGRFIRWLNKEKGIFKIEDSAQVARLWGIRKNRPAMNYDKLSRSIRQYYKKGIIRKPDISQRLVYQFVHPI
The conditions noted are these: protein: recombinant; tags: N-terminal GST; dsDNA, one strand shown. An outline of the steps:
as §1

For assay [15], the target named is T10, ETV7 (Homo sapiens, UniProt Q9Y603 1-341).
T10 sequence: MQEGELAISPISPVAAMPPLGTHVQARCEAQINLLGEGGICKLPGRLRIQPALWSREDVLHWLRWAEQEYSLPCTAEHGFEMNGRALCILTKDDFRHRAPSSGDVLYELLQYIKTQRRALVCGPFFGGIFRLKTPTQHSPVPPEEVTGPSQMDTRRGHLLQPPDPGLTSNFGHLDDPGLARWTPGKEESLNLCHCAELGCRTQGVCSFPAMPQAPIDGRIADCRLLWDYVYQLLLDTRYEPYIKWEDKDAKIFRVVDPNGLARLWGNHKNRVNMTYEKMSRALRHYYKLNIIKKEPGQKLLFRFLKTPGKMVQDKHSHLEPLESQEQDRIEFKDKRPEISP
As to conditions: protein: recombinant; tags: N-terminal GST; dsDNA, one strand shown. Summed up: as §1

Assay [16] deals with T11, ELF5 (Homo sapiens, UniProt Q9UKW6-2 1-255).
T11 sequence: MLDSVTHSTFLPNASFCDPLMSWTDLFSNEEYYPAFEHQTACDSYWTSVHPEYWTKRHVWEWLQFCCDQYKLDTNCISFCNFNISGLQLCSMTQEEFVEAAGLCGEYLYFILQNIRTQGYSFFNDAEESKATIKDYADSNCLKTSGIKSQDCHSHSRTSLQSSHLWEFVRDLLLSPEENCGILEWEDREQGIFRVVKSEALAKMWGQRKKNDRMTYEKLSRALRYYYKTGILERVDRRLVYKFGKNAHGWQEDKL
The conditions noted are these: protein: recombinant; tags: N-terminal GST; dsDNA, one strand shown. An outline of the steps:
as §1

The target of assay [17] is T12, ETV3 (Homo sapiens, UniProt P41162-2 1-143).
T12 sequence: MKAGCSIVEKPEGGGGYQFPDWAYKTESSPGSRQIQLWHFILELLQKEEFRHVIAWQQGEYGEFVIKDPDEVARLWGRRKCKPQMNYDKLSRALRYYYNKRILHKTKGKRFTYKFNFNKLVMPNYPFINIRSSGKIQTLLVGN
The conditions noted are these: protein: recombinant; tags: N-terminal GST; dsDNA, one strand shown. An outline of the steps:
as §1

Assay [18] deals with ETV6 (Homo sapiens, UniProt P41212 1-452). As to conditions: protein: recombinant; tags: N-terminal GST; dsDNA, one strand shown. Summed up:
as §1

ELF4, sequence (Q99607 whole entry): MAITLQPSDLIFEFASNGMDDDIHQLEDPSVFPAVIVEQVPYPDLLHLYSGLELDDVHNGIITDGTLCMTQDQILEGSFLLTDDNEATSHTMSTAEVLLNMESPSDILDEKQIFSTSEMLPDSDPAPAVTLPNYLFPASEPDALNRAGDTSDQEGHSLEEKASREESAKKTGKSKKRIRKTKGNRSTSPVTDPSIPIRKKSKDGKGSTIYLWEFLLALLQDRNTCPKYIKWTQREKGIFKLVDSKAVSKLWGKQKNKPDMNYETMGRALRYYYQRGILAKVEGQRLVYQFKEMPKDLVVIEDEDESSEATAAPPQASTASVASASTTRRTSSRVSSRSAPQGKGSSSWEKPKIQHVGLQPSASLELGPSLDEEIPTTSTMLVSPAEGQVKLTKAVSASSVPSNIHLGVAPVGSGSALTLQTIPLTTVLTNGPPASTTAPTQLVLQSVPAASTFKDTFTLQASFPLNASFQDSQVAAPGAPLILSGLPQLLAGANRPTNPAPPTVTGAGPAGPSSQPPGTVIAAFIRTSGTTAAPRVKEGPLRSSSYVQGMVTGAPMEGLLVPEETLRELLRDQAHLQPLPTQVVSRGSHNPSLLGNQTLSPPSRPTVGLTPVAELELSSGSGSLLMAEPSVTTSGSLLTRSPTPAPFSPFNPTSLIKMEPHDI
HSF1, sequence (Q00613 whole entry): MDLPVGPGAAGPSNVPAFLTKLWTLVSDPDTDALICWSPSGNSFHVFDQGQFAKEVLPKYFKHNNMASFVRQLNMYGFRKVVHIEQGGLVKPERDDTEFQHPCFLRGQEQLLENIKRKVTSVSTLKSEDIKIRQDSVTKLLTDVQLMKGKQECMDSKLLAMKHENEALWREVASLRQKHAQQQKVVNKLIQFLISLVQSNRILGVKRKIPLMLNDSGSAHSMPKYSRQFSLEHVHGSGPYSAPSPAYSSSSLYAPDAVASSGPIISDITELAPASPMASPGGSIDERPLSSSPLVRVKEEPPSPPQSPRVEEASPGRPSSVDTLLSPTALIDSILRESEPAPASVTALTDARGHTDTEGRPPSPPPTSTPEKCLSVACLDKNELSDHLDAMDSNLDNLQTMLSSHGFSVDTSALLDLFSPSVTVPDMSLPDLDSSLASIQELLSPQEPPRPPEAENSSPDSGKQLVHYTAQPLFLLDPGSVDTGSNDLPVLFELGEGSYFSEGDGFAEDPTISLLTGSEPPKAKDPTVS
ETV6, sequence (P41212 whole entry): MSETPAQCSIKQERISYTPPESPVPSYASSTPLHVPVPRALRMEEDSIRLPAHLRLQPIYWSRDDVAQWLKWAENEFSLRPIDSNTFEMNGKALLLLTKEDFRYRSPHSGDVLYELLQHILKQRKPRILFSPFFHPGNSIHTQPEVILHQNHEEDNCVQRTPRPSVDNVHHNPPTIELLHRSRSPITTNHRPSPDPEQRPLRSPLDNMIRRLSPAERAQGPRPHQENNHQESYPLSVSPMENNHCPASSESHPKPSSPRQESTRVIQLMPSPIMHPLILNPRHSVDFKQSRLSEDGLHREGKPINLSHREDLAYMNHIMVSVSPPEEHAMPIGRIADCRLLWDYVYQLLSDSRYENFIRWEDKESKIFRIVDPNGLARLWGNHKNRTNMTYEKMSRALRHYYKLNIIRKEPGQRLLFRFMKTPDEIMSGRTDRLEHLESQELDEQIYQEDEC
ETV5, sequence (P41161 whole entry): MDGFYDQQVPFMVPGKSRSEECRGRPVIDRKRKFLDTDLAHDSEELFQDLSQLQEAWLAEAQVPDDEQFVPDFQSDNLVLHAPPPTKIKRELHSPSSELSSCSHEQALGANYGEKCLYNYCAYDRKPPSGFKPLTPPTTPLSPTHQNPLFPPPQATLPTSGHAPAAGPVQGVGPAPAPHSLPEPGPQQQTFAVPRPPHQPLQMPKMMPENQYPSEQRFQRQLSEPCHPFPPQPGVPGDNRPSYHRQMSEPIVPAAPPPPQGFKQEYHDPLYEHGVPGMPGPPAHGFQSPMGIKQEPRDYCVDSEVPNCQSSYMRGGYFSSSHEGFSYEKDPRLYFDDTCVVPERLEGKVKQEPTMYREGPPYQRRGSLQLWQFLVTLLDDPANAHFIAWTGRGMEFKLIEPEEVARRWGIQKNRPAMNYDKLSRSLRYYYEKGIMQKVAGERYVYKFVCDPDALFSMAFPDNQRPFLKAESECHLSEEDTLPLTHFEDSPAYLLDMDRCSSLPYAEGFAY
ETV1, sequence (P50549 whole entry): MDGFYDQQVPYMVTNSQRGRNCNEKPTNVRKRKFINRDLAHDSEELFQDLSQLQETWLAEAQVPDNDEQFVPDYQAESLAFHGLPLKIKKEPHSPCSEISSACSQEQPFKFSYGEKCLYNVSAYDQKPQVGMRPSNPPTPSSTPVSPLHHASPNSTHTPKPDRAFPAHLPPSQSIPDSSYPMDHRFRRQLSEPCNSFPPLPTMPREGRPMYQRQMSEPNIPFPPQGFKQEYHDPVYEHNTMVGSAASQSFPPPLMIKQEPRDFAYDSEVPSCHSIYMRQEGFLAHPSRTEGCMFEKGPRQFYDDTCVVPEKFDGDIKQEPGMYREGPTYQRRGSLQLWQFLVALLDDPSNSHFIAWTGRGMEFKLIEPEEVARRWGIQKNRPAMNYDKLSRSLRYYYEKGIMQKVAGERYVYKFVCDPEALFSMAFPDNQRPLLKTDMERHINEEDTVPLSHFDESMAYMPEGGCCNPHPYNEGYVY

As to TTTAGC, the binding signal is 1.11 fold enrichment (6-mer frequency, TF over GST control) in assay [1]; 1.03 fold enrichment (6-mer frequency, TF over GST control) in assay [2]; 1.25 fold enrichment (6-mer frequency, TF over GST control) in assay [3]; 1.07 fold enrichment (6-mer frequency, TF over GST control) in [4]; 1.2 fold enrichment (6-mer frequency, TF over GST control) in assay [5]; 1.13 fold enrichment (6-mer frequency, TF over GST control) in assay [6]. The binding signal in [7] was 1.13 fold enrichment (6-mer frequency, TF over GST control); in assay [8] it was 1.08 fold enrichment (6-mer frequency, TF over GST control); in [9], 1.64 fold enrichment (6-mer frequency, TF over GST control); in assay [10] it was 1.18 fold enrichment (6-mer frequency, TF over GST control); in assay [11], 1.19 fold enrichment (6-mer frequency, TF over GST control); in assay [12], 1.21 fold enrichment (6-mer frequency, TF over GST control). In addition, the binding signal in [13] was 1.01 fold enrichment (6-mer frequency, TF over GST control); in assay [14], 1.08 fold enrichment (6-mer frequency, TF over GST control); in [15], 1.03 fold enrichment (6-mer frequency, TF over GST control); in assay [16] it was 1 fold enrichment (6-mer frequency, TF over GST control); in [17], 1.13 fold enrichment (6-mer frequency, TF over GST control); in [18], 1.12 fold enrichment (6-mer frequency, TF over GST control).

The record behind these values is article PMC7862700, “An all-to-all approach to the identification of sequence-specific readers for epigenetic DNA modifications on cytosine”.
